Sm TGR inh: blocks Schistosoma mansoni thioredoxin glutathione reductase; purified TGR, DTNB reduction, TNB absorbance 405 nm; AID 485364; 360,000 compounds, 3% hits; Potency, µM (highest dose often 114 µM), inactives show at the top dose activity change, negative = inhibition, usual class: inhibitors; Q962Y6; further: on the % scale 0 is the no-effect control and ±100 the full control effect; nearly all actives have a fitted effect of over 60% in size
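Kinetic colorimetric format: TGR-catalysed, NADPH-driven DTNB reduction monitored via TNB absorbance. Enzyme dispensed at 20 nM; compound exposure 15 min at room temperature before reaction start.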
Pf growth 96h: P. falciparum growth inhibition at 96 hours; P. falciparum luciferase reporter growth, 96 h; Potency, µM (series often up to 28.7 µM), inactives show at the top dose activity change, negative = inhibition, hits mostly inhibitors; 320,000 compounds, 6.9% hits; AID 504834; further: on the % scale 0 is the no-effect control and ±100 the full control effect
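Infected RBCs, 2% Hct / 0.05% parasitemia final; luciferase-reporter P. falciparum; cpd 96 h, 37 C, 5% CO2; luciferase detection reagent; luminescence.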
NS1 function inh: inhibitors of influenza NS1 protein function | Potency, µM (titrated, usually from 46.1 µM), inactives show top-dose activity, positive = more growth | 270,000 compounds, 0.4% hits; calls by dose curve; further: actives are rising curves; nearly all actives have a fitted effect of over 50% in size
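Compounds were scored for reversing the slow growth caused by influenza A NS1 in S. cerevisiae, measured by optical density at 600 nm. Assay medium contained 2% galactose at pH 6.0; NS1-free yeast of the same strain were the positive control.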
AMA1 RON2 block: disrupts binding of P. falciparum AMA1 to RON2 | AlphaScreen AMA1-biotinylated RON2 peptide binding | Potency, µM (titrated, usually from 58.2 µM), for inactives: at the top dose activity change, negative = inhibition, actives largely listed as inhibitors | 360,000 compounds, 0.2% hits | AID 720542;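 further: 0% = vehicle wells and -100% = peptide control; nearly all actives have a fitted effect of over 45% in size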
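AMA1 (3D7) with his tag at 25 nM final met compounds first, then biotinylated RON2 peptide at 25 nM; detection used donor plus acceptor beads, 10 µg/mL apiece, read by AlphaScreen after 30 min at room temperature.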
Pf growth 48h: inhibits P. falciparum growth in the first generation, 48 h. P. falciparum luciferase growth in erythrocytes, 48 h. Potency, µM (titrated, usually from 28.7 µM), without a hit: at the top dose activity change, negative = inhibition, hits mostly inhibitors. 310,000 compounds, 5.9% hits. AID 504832; further: on the % scale 0 is the no-effect control and ±100 the full control effect
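Luciferase-expressing P. falciparum in infected erythrocytes (2% hematocrit, 0.1% parasitemia final) in RPMI 1640/0.5% Albumax were exposed to compound for 48 hours at 37 C, 5% CO2; growth read as luminescence.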
* hit, by the source's call; i = inactive; ? = inconclusive; / = not tested or not shown; [ ] = another dose, or the depositor's remark. Only some compounds are listed: those with a hit (about 11% of all), similar ones and a draw of the others. Unless noted, the call rests on the fitted dose curve; in most records, active means well fitted curve in the direction sought with a large enough effect; inconclusive means small, poorly fitted or top-dose-only effect, or another doubt; inactive means no such curve, though single readings can be large; an effect the other way counts as inactive or inconclusive. Potency means the concentration at half of the fitted maximal effect.

SMILES	Sm TGR inh	Pf growth 96h	NS1 function inh	AMA1 RON2 block	Pf growth 48h
COc1cccc(NC(=O)C2CC(=O)N=C(N)S2)c1 (stereo not given)	10%	?	4%	7%	7%
O=C(O)C1=CC[C@@H](c2ccc(Cl)cc2)N(S(=O)(=O)c2ccc(Cl)cc2)[C@H]1c1ccc(Br)cc1	/	/	/	11%	/
Oc1ccccc1N1CCN(c2ncnc3scc(-c4ccccc4)c23)CC1	5%	5.2µM*	-4%	-16%	5.9µM*
CC(C)Cc1ccc(CN2CCCC(NC(=O)c3ccnn3C)C2)cc1 (stereo not given)	-12%	-17%	0%	5%	?
NS(=O)(=O)c1ccc2nc(NC(=O)COc3ccc(Cl)cc3Cl)sc2c1	4%	/	/	/	/
Cc1ccccc1Oc1nc2c(C)cccn2c(=O)c1/C=C(\C#N)C(=O)NC1CCS(=O)(=O)C1 (stereo not given)	-27%	12µM*	-8%	-1%	5.9µM*
Cc1cc(NC(=O)CSc2nnc(CNC(=O)c3ccc(F)cc3)o2)no1	-20%	41%	13%	77%	75%
O=C(Nc1cccc(O)c1)c1cccc(S(=O)(=O)N2CCCC2)c1	30%	2%	0%	5%	-2%
COC(=O)C1=COC(C)C2CN3CCC4(C(=O)Nc5ccccc54)C3CC12 (stereo not given)	4%	?	-3%	5%	-16%
Cc1ccc(NC(c2cccc(Cl)c2)c2nnc(-c3ccccc3)o2)cc1F (stereo not given)	-9%	/	/	/	/
CC(=O)Oc1cc2cccc(OC(C)=O)c(=O)c2c(OC(C)=O)c1OC(C)=O	?	15µM*	-59%	1.8µM*	?
COc1cc([N+](=O)[O-])c(OC)cc1SCc1n[nH]c(=S)n1-c1ccc(C)cc1	-11%	3%	-4%	50%	-6%
COc1ccc(OC)c(NC(=O)Cn2cnc3sc(C)c(S(=O)(=O)N4CCN(c5ccccc5OC)CC4)c3c2=O)c1	9%	/	/	/	/
CCOC(=O)N1CCN(C(=O)C2CCN(S(=O)(=O)c3ccc(OC)cc3)CC2)CC1	3%	53%	6%	-4%	-15%
Cc1ccc(OCC(=O)N2N=C(C(F)(F)F)CC2(O)C(C)(C)C)cc1C (stereo not given)	-18%	?	-5%	14%	/
CC(C)CC(C)c1cc(N)nc2nc3ccccc3n12 (stereo not given)	3%	12µM*	/	-6%	10µM*
O=C(Nc1cccc(C(=O)Nc2cccc(Br)c2)c1)c1ccccc1	12%	?	-1%	-2%	?
COC(Cn1c2c(c3cc(C)ccc31)CCCC2NCc1ccccc1)OC (stereo not given)	4µM*	?	-2%	-15%	?
Cc1c(C)c2ccc(O)c(CN3CCCC3)c2oc1=O	0%	?	2%	-7%	?
CCNC(C)Cc1cccc(C(F)(F)F)c1 (stereo not given)	/	13µM*	/	/	-5%
O=C(NC1CCN(C(=O)N2c3ccccc3Sc3ccccc32)CC1)c1ccco1	-10%	?	-56%	10%	1.7µM*
CC12CCC(=O)N1C(C(=O)Nc1cccc(S(=O)(=O)N3CCCCC3)c1)CS2 (stereo not given)	2%	?	/	-3%	-16%
COc1cc(/C=C2/N=C(c3ccccc3F)OC2=O)cc(Cl)c1OS(C)(=O)=O	9%	105%	22%	-9%	-4%
Cc1cccc(NC2=C/C(=N/S(=O)(=O)c3cccs3)c3ccccc3C2=O)c1	-17%	-9%	11%	?	0.52µM*
CCC(C)N(C)Cc1cccc(C2(O)CCN(S(=O)(=O)c3ccc(F)c(C)c3)CC2)c1 (stereo not given)	-4%	?	-9%	-2%	13µM*
SMILES	Sm TGR inh	Pf growth 96h	NS1 function inh	AMA1 RON2 block	Pf growth 48h
CNC(CC(=O)c1ccc([N+](=O)[O-])cc1)C(Cl)(Cl)Cl (stereo not given)	0.45µM*	i	-24%	-11%	36%
CCOCCCNC(=O)c1cc(-c2ccc(Br)s2)nc2ccccc12	-3%	10µM*	2%	20%	/
CCC(=O)N(Cc1ccc(S(N)(=O)=O)cc1)C1CC(=O)N(c2ccc(OC)cc2)C1=O (stereo not given)	28µM*	?	-2%	4%	-17%
CCN(CC)c1ccc(S(=O)(=O)N2CCOCC2)cc1NC(=O)CN1C(=O)NC2(CCC(C)CC2)C1=O (stereo not given)	5%	13µM*	/	-3%	?
NC(=O)N/N=C(/CCCCCC/C(=N\NC(N)=O)c1ccccc1)c1ccccc1	16%	?	-1%	-5%	?
CO/N=C/C(c1ccc(Cl)nc1)S(=O)(=O)c1ccccc1 (stereo not given)	22µM*	-3%	11%	7%	-16%
COc1ccc(N/C(=N/c2nc(C)cc(C)n2)NC(=O)Nc2ccc(Cl)c(Cl)c2)c(OC)c1	-10%	10µM*	-1%	-12%	12µM*
COc1ccc(Nc2cc(C)nc3nc(C)nn23)c(OC)c1	4%	68%	-2%	0%	-10%
COc1cccc(O)c1CN1CCC(Oc2ccc(C(=O)NCc3ccccn3)cc2)CC1	-8%	?	-6%	15%	?
O=C(c1csc(Nc2ccccc2Cl)n1)N1CCCC1	-9%	2.3µM*	-43%	15%	21%
Nc1nc(N)c2cc(Sc3ccc(Cl)cc3)ccc2n1	/	/	/	-11%	/
CN(CCNC(=O)c1cccc(N2CCCC2=O)c1)Cc1ccccc1	-22%	44%	-2%	-9%	/
CC1(C)c2ssc(=S)c2-c2ccccc2N1C(=O)c1ccco1	3%	1µM*	7%	-3%	?
c1ccc(Cn2nnnc2C(c2cccnc2)N2CCN(C3CCCCC3)CC2)cc1 (stereo not given)	-11%	13µM*	-8%	-6%	?
CC(C)[N+](C)(C)CC(O)COc1cccc2ccccc12 (stereo not given)	/	24%	/	/	6µM*
CN(C)c1ccc(C(CNC(=O)c2ccc(C(C)(C)C)cc2)N2CCOCC2)cc1 (stereo not given)	-1%	/	/	/	/
Cc1ccc(O)c2ncccc12	/	?	/	/	-19%
O=C(CN(Cc1ccccc1Cl)C(=O)Cn1nnc(-c2cccs2)n1)NCC1CCCO1 (stereo not given)	20%	1.2µM*	-16%	2%	7%
Cc1oc(=O)cc(OCc2ccccc2)c1C	/	/	/	-2%	/
C/C(=N\N=C1\NC(=O)C(CC(=O)O)S1)c1ccccn1 (stereo not given)	5%	1.2µM*	-5%	25%	10µM*
COc1ccc(C(=O)NCC(=O)N/N=C/C(C)=C/c2ccco2)cc1OC	?	3%	16%	7%[11.6 µM]	-15%
CC1(C)CC(N2CCN(c3ccccc3)CC2)=CC(=[N+]2CCCC2)C1	-4%	6%	-16%	9%	1.7µM*
COc1ccc(C)cc1Nc1nc(-c2c[nH]c3ccccc23)cs1	-14%	2.1µM*	?	8%	?
CCN(Cc1nc2ccccc2c(=O)[nH]1)Cc1nc2ccsc2c(=O)[nH]1	-2%	1.5µM*	0%	145%	?
COc1ccc(-c2nnn(CC(=O)N(Cc3ccccc3Cl)C(C(=O)NCC3CCCO3)c3ccco3)n2)cc1OC (stereo not given)	-2%	19%	-5%	5%	9.3µM*
O=C(NC1CCCCC1)c1ccc([N+](=O)[O-])o1	-32%	-10%	-22%	10%	10µM*

High-throughput results from PubChem.
